Assay results published in PubChem BioAssay (NCI).
Compounds without any hit were thinned out: in the full panel of roughly 83,000, 20% have a hit.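 Single-dose data. Exposure time 48 hours. Values below 10 considered active.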 Values without a mark were called inactive. Calls of active or inactive are those of the source.

Columns and labels:
Experiment in all cases: NCI-60 one-dose screen, 48 h (100 = growth as untreated, 0 = no growth, -100 = all killed)
Details in all cases: 10 µM
[1] = test system: SK-MEL-2 melanoma
[2] = test system: EKVX NSCLC
[3] = test system: SN12C renal
[4] = test system: UO-31 renal
[5] = test system: TK-10 renal
[6] = test system: ACHN renal
[7] = test system: CAKI-1 renal
[8] = test system: A498 renal
[9] = test system: CCRF-CEM leukemia
[10] = test system: MOLT-4 leukemia
[11] = test system: RPMI-8226 leukemia
[12] = test system: OVCAR-8 ovarian
[13] = test system: OVCAR-5 ovarian
[14] = test system: OVCAR-4 ovarian
[15] = test system: SK-OV-3 ovarian
[16] = test system: IGROV1 ovarian
[17] = test system: OVCAR-3 ovarian
[18] = test system: HS 578T breast
[19] = test system: NCI/ADR-RES ovarian
[20] = test system: SR leukemia

SMILES | growth [1] | growth [2] | growth [3] | growth [4] | growth [5] | growth [6] | growth [7] | growth [8] | growth [9] | growth [10] | growth [11] | growth [12] | growth [13] | growth [14] | growth [15] | growth [16] | growth [17] | growth [18] | growth [19] | growth [20]
CC1=C(C(=O)OC(C)C)C(c2ccc(O)cc2)NC(=S)N1 (configuration not stated) | 99.2% | 92.5% | 105% | 96.2% | 95.5% | 109% | 98% | 138% | 101% | 94.8% | 95.7% | 130% | 116% | 115% | 107% | 110% | 105% | 103% | 97.5% | –
CC1=C2C(=C[C@@](C)(CO)[C@@H]2O)/C(=N\N)[C@](C)(O)C12CC2 | -100% (active) | -44.2% (active) | 0.386% (active) | -29.2% (active) | 1.74% (active) | -18.6% (active) | 1.03% (active) | -27.8% (active) | 18.8% | 3.48% (active) | 56.2% | 1.18% (active) | -42.8% (active) | -21.7% (active) | -24.7% (active) | -11.3% (active) | -24.4% (active) | -12.5% (active) | -43.2% (active) | –
O=C(Nc1ccc(I)cc1F)c1cc(-c2ccc(F)cc2F)ccc1O | -39.9% (active) | 0.815% (active) | -4.86% (active) | -0.556% (active) | 19.9% | -5.83% (active) | -21% (active) | -21.3% (active) | 7.55% (active) | -0.655% (active) | -18.1% (active) | 8.5% (active) | 3.54% (active) | 17.2% | -10.6% (active) | 22.7% | -1.28% (active) | 2.66% (active) | -8.34% (active) | –
O=C(c1ccc(Cl)cc1)C1[C@H](c2ccccc2Br)[C@@H](c2ccccc2)NC12C(=O)Nc1ccccc12 (some centres not stated) | 2.05% (active) | 14% | -54.2% (active) | 13.1% | 55.7% | 11.1% | 14.8% | 55.5% | 7.61% (active) | 2.61% (active) | 12.3% | 27.4% | 4.22% (active) | 25.9% | 35.9% | 31.3% | 10.5% | 18% | -70% (active) | –
COC(=O)CC1CC1C1Cc2c(nc(N(C)S(C)(=O)=O)nc2C(C)C)-c2ccc(F)cc21 (configuration not stated) | 80.9% | 87% | 94.9% | 71.5% | 114% | 86.6% | 52.1% | 117% | 61.5% | 38.6% | 46% | 80.6% | – | 82.3% | 106% | 81.4% | 97.5% | – | 71.8% | –
CCCn1c(=O)c2[nH]c(-c3ccc(OCc4nc5ccc(C#N)cc5[nH]4)cc3)nc2n(CCC)c1=O | 96.8% | 80.6% | 76.5% | 67.8% | 107% | 70.4% | 89.6% | 79.1% | 83.6% | – | 68.9% | 66.3% | 113% | 78.9% | 85.5% | 62.2% | 68% | 40% | 97.1% | 59.5%
CC1(c2ccccc2)NC(=O)N(CC(=O)Nc2ccc(C(=O)/C=C/c3ccc(Cl)cc3)cc2)C1=O (configuration not stated) | 34% | 30.3% | 19.4% | 22.7% | 67.9% | 13.4% | 21.4% | 76.7% | 7.4% (active) | -4.5% (active) | – | 17.7% | 34.5% | 24.8% | 66% | -19.8% (active) | -69.9% (active) | 48.9% | 48.9% | –
Cc1ccc(CSc2nc(-c3ccc(F)cc3)c(C#N)c(=O)[nH]2)cc1 | 103% | 99.6% | 102% | 96.2% | 93.5% | 100% | 92.5% | 99.3% | 94.7% | 88.4% | 91.5% | – | 99% | 96.5% | 105% | 113% | 102% | 105% | 95.9% | –
CC(=O)NNc1ccc2nnc(-c3ccc(Br)cc3)n2n1 | 104% | 81.7% | 105% | 82.1% | 103% | 101% | 90.3% | 83.4% | 40.1% | 92.3% | 91.7% | – | 102% | 99.4% | 81.2% | 105% | 104% | 102% | 101% | –
COc1ccc(NC(=O)CSc2nnc(-c3ccc4nc(-c5ccc(Cl)cc5)[nH]c4c3)o2)cc1 | 107% | 98.8% | 29.1% | 63.9% | 121% | 63.8% | 83.6% | 132% | 67.5% | – | 56.5% | 14.1% | 79.9% | -2.09% (active) | 101% | 78.4% | 55.3% | 35.2% | 81.3% | 43.5%
CN(CCO)c1oc(-c2ccccc2)nc1[P+](c1ccccc1)(c1ccccc1)c1ccccc1 | -33.8% (active) | 18.1% | -3.43% (active) | 74.3% | 24% | 56.3% | 59.7% | -7.19% (active) | 9.94% (active) | – | 7.8% (active) | 12.3% | 16.2% | 15.1% | -13.5% (active) | 6.36% (active) | -0.969% (active) | -11.4% (active) | 96.6% | 5.21% (active)
COC(=O)c1c(C(=O)OC)c2n(c1C)[C@@H]([C@@H](C)[C@H]1CC[C@H]3[C@@H]4CCC5=CC(=O)CC[C@]5(C)[C@H]4CC[C@]13C)SC2 | 40.2% | 26.2% | 58% | 30.1% | 57.9% | 46% | -3.55% (active) | 71.8% | 10.2% | – | -11.5% (active) | 26.7% | 54.2% | 38.5% | 48.7% | 75.9% | 51.4% | 56.6% | 7.08% (active) | 17.9%
O=C(Nc1ccc(F)c(Cl)c1)c1cc(-c2ccc(F)cc2F)ccc1O | -69.2% (active) | -5.82% (active) | -17.3% (active) | -5.93% (active) | 19.1% | -13.4% (active) | -18.2% (active) | -21% (active) | 0.694% (active) | -21.1% (active) | -28.6% (active) | – | 0.459% (active) | 12.9% | -5.38% (active) | 16.4% | 9.88% (active) | -3% (active) | -15.1% (active) | –
CC(=O)Nc1ccc(-c2cn(-c3cccc(C(=O)Nc4ccc(F)c(C(F)(F)F)c4)c3)nn2)cn1 | 88.9% | 79.9% | 13.4% | 123% | 109% | 56.4% | 74.1% | 114% | 53.9% | – | 66.6% | 2.67% (active) | 89.1% | 13.5% | 90.8% | 43.2% | 24.9% | 7.97% (active) | 86.3% | 34.6%
[2H]C([2H])([2H])Oc1ccc2ncc(C#Cc3cncc(C(=O)Nc4ccc(CN5CCN(C)CC5)c(C(F)(F)F)c4)c3)n2n1 | -92.7% (active) | -60% (active) | -78.2% (active) | -85.2% (active) | -53.4% (active) | -88.9% (active) | -78.7% (active) | -50.6% (active) | 0.607% (active) | -13.6% (active) | – | -25.7% (active) | -92.9% (active) | -34.6% (active) | -58.4% (active) | -62.5% (active) | -78.8% (active) | -47.9% (active) | -68% (active) | –
Cc1ccc(-c2nc(Nc3ccccc3C(=O)O)c3ccccc3n2)cc1 | 5.75% (active) | 13.1% | 22.2% | 12.6% | 58.9% | 7.89% (active) | 21.1% | 21.6% | 12.8% | – | 17.1% | 30.5% | 65.9% | 21.8% | 31.3% | 31.1% | 6.01% (active) | -9.53% (active) | 5.16% (active) | 18.6%
